Results reported in article PMC7862700, “An all-to-all approach to the identification of sequence-specific readers for epigenetic DNA modifications on cytosine”.

How the values were obtained:
Test in all cases: DAPPL (digital affinity profiling via proximity ligation, sequencing); 10 mM Tris-HCl pH 7.5, 50 mM NaCl, 1 mM DTT, 4% glycerol, room temperature, 30 min; GST-TFs on glutathione beads, 16-mer random dsDNA library, 0.1% formaldehyde crosslink after washing; high values mean tight binding
Conditions in all cases: protein: recombinant; tags: N-terminal GST; dsDNA, one strand shown
ERF = target: T1, ERF (Homo sapiens, UniProt P50548 1-548)
T1 sequence: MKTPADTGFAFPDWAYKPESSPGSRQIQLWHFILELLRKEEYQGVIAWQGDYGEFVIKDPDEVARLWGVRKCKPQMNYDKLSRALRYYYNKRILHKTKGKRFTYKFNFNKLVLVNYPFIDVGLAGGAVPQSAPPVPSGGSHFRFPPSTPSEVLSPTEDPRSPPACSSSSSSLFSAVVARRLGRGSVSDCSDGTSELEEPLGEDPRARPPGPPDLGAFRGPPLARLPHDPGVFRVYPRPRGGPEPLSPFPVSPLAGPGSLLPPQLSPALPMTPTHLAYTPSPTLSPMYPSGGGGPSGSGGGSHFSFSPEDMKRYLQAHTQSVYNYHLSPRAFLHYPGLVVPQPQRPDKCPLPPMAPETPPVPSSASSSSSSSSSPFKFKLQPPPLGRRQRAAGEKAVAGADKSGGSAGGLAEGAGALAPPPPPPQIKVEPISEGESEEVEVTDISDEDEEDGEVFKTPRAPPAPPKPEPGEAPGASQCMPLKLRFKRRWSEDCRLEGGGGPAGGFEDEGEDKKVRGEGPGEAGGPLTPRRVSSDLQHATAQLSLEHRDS
Outline: (§1)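 Human transcription factors fused to GST were expressed in yeast, captured on glutathione beads, given DNA barcodes and pooled with a GST-only negative control. Pools were incubated with 200 nmole of a 16-mer random double-stranded DNA library in Tris/NaCl/DTT/glycerol buffer at room temperature for 30 min. They were then washed, crosslinked with 0.1% formaldehyde, proximity-ligated (BsaI/T4 ligase, 1 h, 37 °C), PCR-amplified and sequenced on an Illumina NextSeq500. Binding signal is each 6-mer's read frequency for a factor divided by its frequency for the GST control.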

ETV3L = target: T2, ETV3L (Homo sapiens, UniProt Q6ZN32 1-361)
T2 sequence: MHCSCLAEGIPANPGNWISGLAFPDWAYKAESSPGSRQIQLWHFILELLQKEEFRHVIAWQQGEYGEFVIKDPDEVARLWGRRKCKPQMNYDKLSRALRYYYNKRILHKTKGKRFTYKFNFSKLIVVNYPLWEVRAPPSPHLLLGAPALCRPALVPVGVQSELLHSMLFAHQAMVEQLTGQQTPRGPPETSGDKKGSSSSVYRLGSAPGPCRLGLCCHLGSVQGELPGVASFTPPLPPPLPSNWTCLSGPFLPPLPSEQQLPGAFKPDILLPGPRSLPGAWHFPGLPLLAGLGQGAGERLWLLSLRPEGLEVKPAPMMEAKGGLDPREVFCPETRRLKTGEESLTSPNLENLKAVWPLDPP
Outline: as §1

ETS2 = target: T3, ETS2 (Homo sapiens, UniProt P15036 1-469)
T3 sequence: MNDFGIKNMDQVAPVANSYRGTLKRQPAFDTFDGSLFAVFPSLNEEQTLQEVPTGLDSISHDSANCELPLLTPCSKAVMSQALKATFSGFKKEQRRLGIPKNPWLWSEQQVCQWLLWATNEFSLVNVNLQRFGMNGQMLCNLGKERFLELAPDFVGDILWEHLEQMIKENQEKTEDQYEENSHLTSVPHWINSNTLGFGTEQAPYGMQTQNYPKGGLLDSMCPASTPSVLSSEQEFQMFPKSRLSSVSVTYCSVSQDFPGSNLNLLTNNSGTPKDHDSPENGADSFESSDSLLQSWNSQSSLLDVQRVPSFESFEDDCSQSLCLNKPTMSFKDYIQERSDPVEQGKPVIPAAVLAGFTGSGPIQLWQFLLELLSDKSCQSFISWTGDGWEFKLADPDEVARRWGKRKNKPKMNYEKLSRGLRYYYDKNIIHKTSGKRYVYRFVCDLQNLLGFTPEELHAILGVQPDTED
Outline: as §1

SPDEF = target: T4, SPDEF (Homo sapiens, UniProt O95238 1-335)
T4 sequence: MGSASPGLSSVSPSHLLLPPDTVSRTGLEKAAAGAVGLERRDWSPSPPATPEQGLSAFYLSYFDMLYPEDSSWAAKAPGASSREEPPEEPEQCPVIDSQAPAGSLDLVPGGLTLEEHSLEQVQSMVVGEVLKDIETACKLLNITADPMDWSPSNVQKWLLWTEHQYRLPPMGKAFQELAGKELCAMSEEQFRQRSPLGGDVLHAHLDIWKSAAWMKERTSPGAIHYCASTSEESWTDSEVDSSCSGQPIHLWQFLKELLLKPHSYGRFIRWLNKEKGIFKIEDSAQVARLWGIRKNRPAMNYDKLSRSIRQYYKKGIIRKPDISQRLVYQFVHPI
Outline: as §1

ETV7 = target: T5, ETV7 (Homo sapiens, UniProt Q9Y603 1-341)
T5 sequence: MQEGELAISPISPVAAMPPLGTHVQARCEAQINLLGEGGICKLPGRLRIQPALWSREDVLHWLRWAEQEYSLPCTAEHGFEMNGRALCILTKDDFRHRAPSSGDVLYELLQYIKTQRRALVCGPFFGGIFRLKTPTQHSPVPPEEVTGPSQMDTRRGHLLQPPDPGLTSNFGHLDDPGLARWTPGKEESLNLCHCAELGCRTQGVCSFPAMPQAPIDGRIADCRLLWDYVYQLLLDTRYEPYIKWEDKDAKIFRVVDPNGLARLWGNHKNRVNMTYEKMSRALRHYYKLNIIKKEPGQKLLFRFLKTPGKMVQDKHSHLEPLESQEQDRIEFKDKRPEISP
Outline: as §1

ELF5 = target: T6, ELF5 (Homo sapiens, UniProt Q9UKW6-2 1-255)
T6 sequence: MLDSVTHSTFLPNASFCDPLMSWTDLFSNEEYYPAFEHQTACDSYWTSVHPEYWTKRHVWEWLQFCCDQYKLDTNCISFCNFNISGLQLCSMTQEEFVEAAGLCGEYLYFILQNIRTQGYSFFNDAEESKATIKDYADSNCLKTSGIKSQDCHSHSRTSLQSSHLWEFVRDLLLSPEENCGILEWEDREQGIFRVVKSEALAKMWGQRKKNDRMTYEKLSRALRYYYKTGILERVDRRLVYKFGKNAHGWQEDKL
Outline: as §1

ETV3 = target: T7, ETV3 (Homo sapiens, UniProt P41162-2 1-143)
T7 sequence: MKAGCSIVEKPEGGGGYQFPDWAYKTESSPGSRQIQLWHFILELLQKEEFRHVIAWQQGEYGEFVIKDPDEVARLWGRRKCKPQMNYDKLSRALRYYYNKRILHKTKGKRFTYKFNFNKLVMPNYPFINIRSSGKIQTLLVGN
Outline: as §1

ETV6 = ETV6 (Homo sapiens, UniProt P41212 1-452)
Outline: as §1

Chain of ETV6 (P41212 whole entry): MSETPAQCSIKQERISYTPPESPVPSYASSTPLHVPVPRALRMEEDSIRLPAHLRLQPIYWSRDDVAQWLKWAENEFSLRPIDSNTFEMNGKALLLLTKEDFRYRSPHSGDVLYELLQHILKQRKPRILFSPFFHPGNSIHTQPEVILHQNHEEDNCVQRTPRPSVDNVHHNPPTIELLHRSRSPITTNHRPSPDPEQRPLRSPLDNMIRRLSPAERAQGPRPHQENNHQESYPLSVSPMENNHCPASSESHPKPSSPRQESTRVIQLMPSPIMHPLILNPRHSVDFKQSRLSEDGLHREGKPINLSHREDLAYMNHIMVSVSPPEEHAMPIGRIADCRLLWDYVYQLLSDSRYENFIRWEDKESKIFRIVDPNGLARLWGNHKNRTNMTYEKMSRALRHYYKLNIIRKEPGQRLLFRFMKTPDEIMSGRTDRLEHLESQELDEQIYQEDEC

Sequence | binding signal (ERF) | binding signal (ETV3L) | binding signal (ETS2) | binding signal (SPDEF) | binding signal (ETV7) | binding signal (ELF5) | binding signal (ETV3) | binding signal (ETV6)
TGCACA | 1.22 fold enrichment (6-mer frequency, TF over GST control) | 1.13 fold enrichment (6-mer frequency, TF over GST control) | 1.06 fold enrichment (6-mer frequency, TF over GST control) | 1.21 fold enrichment (6-mer frequency, TF over GST control) | 1.02 fold enrichment (6-mer frequency, TF over GST control) | 1.07 fold enrichment (6-mer frequency, TF over GST control) | 1.18 fold enrichment (6-mer frequency, TF over GST control) | 1.06 fold enrichment (6-mer frequency, TF over GST control)
ACACAA | 1.26 fold enrichment (6-mer frequency, TF over GST control) | 1.2 fold enrichment (6-mer frequency, TF over GST control) | 1.25 fold enrichment (6-mer frequency, TF over GST control) | 1.17 fold enrichment (6-mer frequency, TF over GST control) | 1.08 fold enrichment (6-mer frequency, TF over GST control) | 1.17 fold enrichment (6-mer frequency, TF over GST control) | 1.13 fold enrichment (6-mer frequency, TF over GST control) | 1.2 fold enrichment (6-mer frequency, TF over GST control)
ACACAC | 1.14 fold enrichment (6-mer frequency, TF over GST control) | 1.15 fold enrichment (6-mer frequency, TF over GST control) | 1.17 fold enrichment (6-mer frequency, TF over GST control) | 1.14 fold enrichment (6-mer frequency, TF over GST control) | 1.19 fold enrichment (6-mer frequency, TF over GST control) | 1.16 fold enrichment (6-mer frequency, TF over GST control) | 1.18 fold enrichment (6-mer frequency, TF over GST control) | 1.21 fold enrichment (6-mer frequency, TF over GST control)
ACGATA | 1.2 fold enrichment (6-mer frequency, TF over GST control) | 1.18 fold enrichment (6-mer frequency, TF over GST control) | 1.25 fold enrichment (6-mer frequency, TF over GST control) | 1.13 fold enrichment (6-mer frequency, TF over GST control) | 1.22 fold enrichment (6-mer frequency, TF over GST control) | 1.09 fold enrichment (6-mer frequency, TF over GST control) | 1.13 fold enrichment (6-mer frequency, TF over GST control) | 1.18 fold enrichment (6-mer frequency, TF over GST control)
TTGTAG | 1.14 fold enrichment (6-mer frequency, TF over GST control) | 1.2 fold enrichment (6-mer frequency, TF over GST control) | 1.17 fold enrichment (6-mer frequency, TF over GST control) | 1.09 fold enrichment (6-mer frequency, TF over GST control) | 1.12 fold enrichment (6-mer frequency, TF over GST control) | 1.1 fold enrichment (6-mer frequency, TF over GST control) | 1.13 fold enrichment (6-mer frequency, TF over GST control) | 1.13 fold enrichment (6-mer frequency, TF over GST control)
ATACGC | 1.18 fold enrichment (6-mer frequency, TF over GST control) | 1.14 fold enrichment (6-mer frequency, TF over GST control) | 1.11 fold enrichment (6-mer frequency, TF over GST control) | 1.2 fold enrichment (6-mer frequency, TF over GST control) | 1.06 fold enrichment (6-mer frequency, TF over GST control) | 1.11 fold enrichment (6-mer frequency, TF over GST control) | 1.07 fold enrichment (6-mer frequency, TF over GST control) | 1.2 fold enrichment (6-mer frequency, TF over GST control)
CCATAC | 1.27 fold enrichment (6-mer frequency, TF over GST control) | 1.22 fold enrichment (6-mer frequency, TF over GST control) | 1.18 fold enrichment (6-mer frequency, TF over GST control) | 1.2 fold enrichment (6-mer frequency, TF over GST control) | 1.14 fold enrichment (6-mer frequency, TF over GST control) | 1.09 fold enrichment (6-mer frequency, TF over GST control) | 1.08 fold enrichment (6-mer frequency, TF over GST control) | 1.21 fold enrichment (6-mer frequency, TF over GST control)
TAAATA | 1.21 fold enrichment (6-mer frequency, TF over GST control) | 1.27 fold enrichment (6-mer frequency, TF over GST control) | 1.27 fold enrichment (6-mer frequency, TF over GST control) | 1.15 fold enrichment (6-mer frequency, TF over GST control) | 1.31 fold enrichment (6-mer frequency, TF over GST control) | 1.16 fold enrichment (6-mer frequency, TF over GST control) | 1.28 fold enrichment (6-mer frequency, TF over GST control) | 1.32 fold enrichment (6-mer frequency, TF over GST control)
CAGGAT | 1.15 fold enrichment (6-mer frequency, TF over GST control) | 1.3 fold enrichment (6-mer frequency, TF over GST control) | 1.19 fold enrichment (6-mer frequency, TF over GST control) | 2.03 fold enrichment (6-mer frequency, TF over GST control) | 1.09 fold enrichment (6-mer frequency, TF over GST control) | 1.28 fold enrichment (6-mer frequency, TF over GST control) | 1.22 fold enrichment (6-mer frequency, TF over GST control) | 1.19 fold enrichment (6-mer frequency, TF over GST control)
TCCGTC | 1.16 fold enrichment (6-mer frequency, TF over GST control) | 1.46 fold enrichment (6-mer frequency, TF over GST control) | 1.3 fold enrichment (6-mer frequency, TF over GST control) | 1.6 fold enrichment (6-mer frequency, TF over GST control) | 1.14 fold enrichment (6-mer frequency, TF over GST control) | 1.57 fold enrichment (6-mer frequency, TF over GST control) | 1.55 fold enrichment (6-mer frequency, TF over GST control) | 1.37 fold enrichment (6-mer frequency, TF over GST control)
TTCTTG | 1.56 fold enrichment (6-mer frequency, TF over GST control) | 1.56 fold enrichment (6-mer frequency, TF over GST control) | 1.39 fold enrichment (6-mer frequency, TF over GST control) | 1.28 fold enrichment (6-mer frequency, TF over GST control) | 1.48 fold enrichment (6-mer frequency, TF over GST control) | 1.39 fold enrichment (6-mer frequency, TF over GST control) | 1.47 fold enrichment (6-mer frequency, TF over GST control) | 1.38 fold enrichment (6-mer frequency, TF over GST control)
CACATC | 1.39 fold enrichment (6-mer frequency, TF over GST control) | 1.41 fold enrichment (6-mer frequency, TF over GST control) | 1.38 fold enrichment (6-mer frequency, TF over GST control) | 2.09 fold enrichment (6-mer frequency, TF over GST control) | 1.38 fold enrichment (6-mer frequency, TF over GST control) | 1.42 fold enrichment (6-mer frequency, TF over GST control) | 1.49 fold enrichment (6-mer frequency, TF over GST control) | 1.5 fold enrichment (6-mer frequency, TF over GST control)
TACAAG | 1.1 fold enrichment (6-mer frequency, TF over GST control) | 1.05 fold enrichment (6-mer frequency, TF over GST control) | 1.1 fold enrichment (6-mer frequency, TF over GST control) | 1.1 fold enrichment (6-mer frequency, TF over GST control) | 1.02 fold enrichment (6-mer frequency, TF over GST control) | 1.06 fold enrichment (6-mer frequency, TF over GST control) | 1.02 fold enrichment (6-mer frequency, TF over GST control) | 1.04 fold enrichment (6-mer frequency, TF over GST control)
GAAACT | 1.03 fold enrichment (6-mer frequency, TF over GST control) | 1.22 fold enrichment (6-mer frequency, TF over GST control) | 1.22 fold enrichment (6-mer frequency, TF over GST control) | 1.13 fold enrichment (6-mer frequency, TF over GST control) | 1.31 fold enrichment (6-mer frequency, TF over GST control) | 1.28 fold enrichment (6-mer frequency, TF over GST control) | 1.16 fold enrichment (6-mer frequency, TF over GST control) | 1.2 fold enrichment (6-mer frequency, TF over GST control)
ATTATC | 1.36 fold enrichment (6-mer frequency, TF over GST control) | 1.39 fold enrichment (6-mer frequency, TF over GST control) | 1.29 fold enrichment (6-mer frequency, TF over GST control) | 1.34 fold enrichment (6-mer frequency, TF over GST control) | 1.18 fold enrichment (6-mer frequency, TF over GST control) | 1.31 fold enrichment (6-mer frequency, TF over GST control) | 1.37 fold enrichment (6-mer frequency, TF over GST control) | 1.29 fold enrichment (6-mer frequency, TF over GST control)
